Laboratory results published in PubChem BioAssay (NCATS).
Inconclusive results are not listed. Active and inactive are the calls of the source. Unless noted, the call rests on the fitted dose curve; in most records, active means well fitted curve in the direction sought with a large enough effect; inconclusive means small, poorly fitted or top-dose-only effect, or another doubt; inactive means no such curve, though single readings can be large; an effect the other way counts as inactive or inconclusive.

Key:
[1] = target: Aldehyde dehydrogenase, mitochondrial (Homo sapiens) (UniProt P05091); experiment: qHTS for Inhibitors of the Aldehyde Dehydrogenase Family (ALDH2) Confirmatory screens (AID 2061303; active means well fitted inhibition curve with a large enough effect; title and protocol of this record describe different tests; further: nearly all actives have a fitted effect of over 45% in size; further: potency means the concentration at half of the fitted maximal effect); conditions: ALDH inhibition qHTS; series mostly up to 45.4 µM
[2] = target: Aldehyde dehydrogenase, mitochondrial (Homo sapiens) (UniProt P05091); experiment: qHTS for Inhibitors of the Aldehyde Dehydrogenase Family (ALDH2) Primary screen (AID 2061308); conditions: ALDH2 enzyme inhibition qHTS, 1536-well; series mostly up to 56 µM; further: nearly all actives have a fitted effect of over 55% in size; further: potency means the concentration at half of the fitted maximal effect
[3] = target: Retinaldehyde dehydrogenase 3 (Homo sapiens) (UniProt P47895); experiment: qHTS for Inhibitors of the Aldehyde Dehydrogenase Family (ALDH1A3) Confirmatory screens (AID 2061311); conditions: ALDH inhibition qHTS; series mostly up to 46 µM; further: nearly all actives have a fitted effect of over 60% in size; further: potency means the concentration at half of the fitted maximal effect
[4] = target: Retinal dehydrogenase 2 (Homo sapiens) (UniProt O94788); experiment: qHTS for Inhibitors of the Aldehyde Dehydrogenase Family (ALDH1A2) Confirmation screens (AID 2061314); conditions: ALDH1A2 enzyme inhibition qHTS confirmation; series mostly up to 45.9 µM; further: nearly all actives have a fitted effect of over 65% in size; further: potency means the concentration at half of the fitted maximal effect
[5] = qHTS for Inhibitors of the Aldehyde Dehydrogenase Family (ALDH1A2, ALDH1A3, ALDH2, ALDH3A1) (AID 2061307); conditions: ALDH inhibition qHTS; series mostly up to 50.3 µM; further: nearly all actives have a fitted effect of over 50% in size
[6] = target: Aldehyde dehydrogenase 1A1 (Homo sapiens) (UniProt P00352); experiment: qHTS for Inhibitors of the Aldehyde Dehydrogenase Family (ALDH1A1) Confirmatory screens (AID 2061316); conditions: ALDH inhibition qHTS; series mostly up to 47.3 µM; further: nearly all actives have a fitted effect of over 65% in size; further: potency means the concentration at half of the fitted maximal effect
[7] = target: Retinaldehyde dehydrogenase 3 (Homo sapiens) (UniProt P47895); experiment: qHTS for Inhibitors of the Aldehyde Dehydrogenase Family (ALDH1A3) Primary screen (AID 2061315); conditions: ALDH inhibition qHTS; series mostly up to 56 µM
[8] = target: Retinaldehyde dehydrogenase 3 (Homo sapiens) (UniProt P47895); experiment: qHTS for Inhibitors of the Aldehyde Dehydrogenase Family (ALDH1A3) Validation screen (AID 2061312); conditions: ALDH1A3 enzyme inhibition qHTS validation, fluorescence; series mostly up to 84.7 µM; further: nearly all actives have a fitted effect of over 45% in size
[9] = BET inhibitor-based combinations targeting novel dependencies in MECOM-rearranged (r) AML: SET-2 cell line (AID 2202231); conditions: SET-2 AML cells viability, CellTiter-Glo luminescence, 48 h; viability: hits give low values, concentration not given here; further: potency means the concentration at half of the fitted maximal effect; nearly all actives have a fitted effect of over 35% in size
In short: (§1)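 Luminescent ATP readout (CellTiter-Glo) after 48 hr drug exposure gives viability. Curves span 11 concentrations and are normalized to DMSO and empty wells. Activity is reported as area under the curve and its Z-transform within each cell line.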

[10] = BET inhibitor-based combinations targeting novel dependencies in MECOM-rearranged (r) AML: MV-4-11 cell line (AID 2202233); conditions: MV-4-11 AML viability, CellTiter-Glo luminescence, 48 h; series mostly up to 46 µM; further: potency means the concentration at half of the fitted maximal effect; nearly all actives have a fitted effect of over 45% in size
In short: (§2)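 Luminescent ATP readout (CellTiter-Glo, 15 min at room temperature) after 48 hr drug exposure gave viability. Dose-response curves, normalized to DMSO and empty-well controls, were summarized as area under the curve and its mean-centred Z-score.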

[11] = BET inhibitor-based combinations targeting novel dependencies in MECOM-rearranged (r) AML: HNT-34 cell line (AID 2202234); conditions: HNT-34 AML viability, CellTiter-Glo luminescence, 48 h; series mostly up to 46 µM; further: potency means the concentration at half of the fitted maximal effect; nearly all actives have a fitted effect of over 35% in size
In short: as §2

[12] = BET inhibitor-based combinations targeting novel dependencies in MECOM-rearranged (r) AML: UCSD-AML1 cell line (AID 2202235); conditions: UCSD-AML1 AML cells viability, CellTiter-Glo, 48 h; series mostly up to 46 µM; further: potency means the concentration at half of the fitted maximal effect; nearly all actives have a fitted effect of over 40% in size
In short: as §2

[13] = BET inhibitor-based combinations targeting novel dependencies in MECOM-rearranged (r) AML: AML-191 cell line (AID 2202236; further: potency means the concentration at half of the fitted maximal effect; nearly all actives have a fitted effect of over 35% in size); conditions: AML-191 viability, CellTiter-Glo luminescence, 48 h; series mostly up to 46 µM
In short: as §1

[14] = BET inhibitor-based combinations targeting novel dependencies in MECOM-rearranged (r) AML: AML-194 cell line (AID 2202237; further: potency means the concentration at half of the fitted maximal effect; nearly all actives have a fitted effect of over 40% in size); conditions: AML-194 (MECOM-r AML) viability, CellTiter-Glo, 48 h; series mostly up to 46 µM
In short: as §1

Measured: Potency

Cc1c(C(=O)N(C)CC2CCCO2)[nH]c2c1C(=O)CC(c1ccco1)C2 (centres undefined)
active: [3] 15.9 µM | [4] 12.7 µM
inactive: [1] | [2]

COc1cccc(Cc2nc3ccccc3nc2SCC(=O)N2CCN(c3ccccc3)CC2)c1
inactive: [1] | [5] | [4] | [6]

CCc1nc2nc(C)cc(Nc3ccc(Br)cc3F)n2n1
inactive: [1] | [5] | [4] | [6]

Fc1ccc(N2CCN(CCC3OCCc4ccccc43)CC2)cc1 (centres undefined)
inactive: [1] | [5] | [6]

Oc1cc(NCCc2cccnc2)cc2cccnc12
active: [3] 0.4 µM
inactive: [1] | [2] | [4]

Cc1cc(C=CC#N)cc(C)c1Nc1nc(Nc2ccc3c(c2)CCC3)c2[nH]cnc2n1
inactive: [1] | [2] | [3] | [4] | [7]

CC(=O)c1ccc(N2CCN(C(=O)Nc3ccc(C(C)C)cc3)CC2)cc1
inactive: [1] | [5]
active: [6] 3.24 µM

O=C(Nc1cccc(-c2nc3cc(Cl)ccc3o2)c1)c1cc([N+](=O)[O-])ccc1N1CCOCC1
inactive: [1] | [5] | [4] | [6]

COc1cc(O)c(C(CC(=O)N2CCCC(CN3CCCCC3)C2)c2ccc3c(c2)OCO3)c(OC)c1 (centres undefined)
inactive: [1] | [2]

COc1cc(N2C(=O)c3ccccc3C2=O)c2ncccc2c1
inactive: [1] | [5] | [6]

CC(C)(C)OC(=O)N1CCN(c2ccc(NCc3cnc(-c4ccc(C#N)cc4)s3)cc2)CC1
inactive: [4] | [7]
active: [1] 1.79 µM | [5] 2.83 µM | [6] 11.3 µM

Cc1ccc(C(=O)NC2CCN(Cc3cccc(-c4cccc(C)c4)c3)CC2)cc1
inactive: [1] | [5] | [4] | [6]

CC(=O)N1CCN(c2ccc(NCc3ccc(C)cc3)cc2)CC1
active: [3] 22.5 µM | [4] 11.3 µM
inactive: [1] | [2]

O=C(Nc1ccccc1)N1CCN(Cc2ccc3ccccc3n2)CC1
inactive: [1] | [2] | [3] | [8] | [4] | [7] | [6]

Cc1ccnc(NC(=S)N2CCN(C)CC2)c1
active: [6] 20.1 µM
inactive: [1] | [5] | [4]

COc1cc2c(cc1O)C(c1ccc(O)cc1)C(C)C(C)C2 (centres undefined)
inactive: [1] | [2]

Cc1cc(-c2nnc3n2CCCCC3)c(C)n1-c1ccc(Br)cc1
inactive: [1] | [5] | [7]
active: [6] 12.7 µM

C[C@H]1[C@H](/C=C/c2ccc(-c3ccccc3C#N)cn2)[C@@H]2[C@@H](C)OC(=O)[C@@H]2C[C@@H]1C
inactive: [1] | [2] | [3] | [8] | [4] | [7]
active: [6] 1.27 µM

COc1ccc(NC(=O)O[C@@H]2CO[C@H]3[C@@H]2OC[C@@H]3n2nnnc2SCc2ccco2)cc1
inactive: [1]
active: [5] 12.9 µM | [6] 10.2 µM

O=C(OCC#CCSc1nnc(-c2ccco2)o1)c1ccc(F)cc1
inactive: [5] | [7]
active: [1] 15.9 µM | [6] 8.96 µM

N#Cc1cccc(NC(=S)N[C@H]2CO[C@H]3[C@@H]2OC[C@@H]3n2nnnc2Oc2cccc(N3CCOCC3)c2)c1
inactive: [1] | [4]
active: [5] 6.31 µM | [6] 10.2 µM

N#Cc1cccc(N2CCN(Cc3ccc(F)c(Cl)c3F)CC2)n1
active: [1] 15.8 µM | [5] 4.58 µM | [6] 14.5 µM

CC(=O)/C=C1/C(=O)N(C)c2ccccc21
active: [4] 14.2 µM | [6] 4 µM
inactive: [1] | [5]

N#Cc1ccc(-c2ccc(CNc3ccc(N4CCN5CCCCC5C4)cc3)o2)cc1 (centres undefined)
inactive: [4] | [7]
active: [1] 0.0252 µM | [5] 0.449 µM | [6] 8.96 µM

Nc1ccccc1NC(=O)c1ccc(CNC(=O)OCc2cccnc2)cc1
active: [9] 2.09 µM | [10] 1.48 µM | [11] 2.35 µM | [12] 1.66 µM | [13] 2.63 µM | [14] 4.68 µM
not listed: [5]
inactive: all other assays above

Cc1ccc(OCCn2c(CCNC(=O)c3ccc([N+](=O)[O-])cc3)nc3ccccc32)cc1
inactive: [5] | [4] | [7]
active: [1] 22.5 µM | [6] 17.9 µM

O=C1CCCC2=C1C(c1ccccc1Cl)N=C(c1ccccn1)N2 (centres undefined)
inactive: [1] | [5] | [7]

CCOc1ccc(-c2cc(C(=O)NCCc3ccc(C)cc3)c3ccccc3n2)cc1
inactive: [1] | [5] | [4] | [6]

CCCCc1ccc(NC(=O)CSc2nc3ccccc3nc2N2CCOCC2)cc1
inactive: [1] | [5] | [6]

OCc1ccc(-c2ccc3ncnc(N4CCOCC4)c3c2)o1
inactive: [7]
active: [1] 11.3 µM | [5] 1 µM | [6] 3.18 µM

COc1cc(Nc2nc(-c3ccncc3)nc3ccccc23)ccc1N1CCN(C)CC1
inactive: [1] | [2]

CN1CCN(c2nn3c(=O)c4ccccc4nc3s2)CC1
active: [3] 8.96 µM
inactive: [1] | [2]

O=C(O)c1ccc(-n2cccc2/C=C2\SC(=O)N(Cc3cccc(Cl)c3)C2=O)cc1
inactive: [7]
active: [1] 11.3 µM | [5] 1.79 µM | [6] 7.98 µM

O=C(Cn1nc(-c2ccc(F)cc2)ccc1=O)NCCc1ccccc1
inactive: [1] | [5] | [7] | [6]

O=C(Nc1ccc(Cl)c(Cl)c1)Nc1cccc(-c2ccncc2)n1
inactive: [1] | [5] | [4] | [7] | [6]

O=S1(=O)N=C(Oc2ccccc2Br)c2ccccc21
inactive: [1] | [5] | [7]

COc1ccnc(NC(=S)N2CCN(c3ccccc3C(F)(F)F)CC2)c1
active: [5] 14.1 µM | [4] 11.3 µM | [6] 5.65 µM
inactive: [1]

NC(=O)C1CCN(c2ncc(-c3cccc(N4CCOCC4)c3)s2)CC1
inactive: [1] | [2] | [3] | [4] | [7]
active: [6] 6.34 µM

CCOc1ccccc1-c1nnc2n1N=C(c1cccc(OC)c1)CS2
inactive: [1] | [2] | [3] | [4] | [7]

O=C(CN1C(=O)CC(c2ccco2)Sc2ccccc21)Nc1ccccc1F (centres undefined)
active: [6] 2.52 µM
inactive: [1] | [2] | [3] | [4] | [7]

COc1cc(O)c(C(CC(=O)N2CCCC(C(C)C)C2)c2ccc3c(c2)OCO3)c(OC)c1 (centres undefined)
inactive: [1] | [2] | [3] | [4] | [7]

O=S(=O)(Nc1ccc(O)c2ncccc12)c1ccccc1F
active: [1] 4.49 µM | [3] 2.25 µM | [4] 2.83 µM | [6] 2.01 µM
inactive: [2]

CCc1nc2c(sc3nc4c(cc32)COC(C)(C)C4)c(=O)n1Cc1ccco1
inactive: [2]
active: [1] 6.34 µM | [3] 7.98 µM | [4] 7.12 µM | [6] 0.634 µM

CC(C)(C)OC(=O)NC1CCN(c2nc(-c3ccc(Br)cc3)cs2)CC1
inactive: [1] | [2] | [3] | [4] | [7] | [6]

C#Cc1nc(Nc2cccc(Cl)c2)nc(NC2CCCC2)n1
active: [1] 31.6 µM | [3] 14.1 µM | [4] 8.91 µM
inactive: [2] | [7]

NC(=O)C1CCN(c2nc(-c3ccc(Cl)cc3)cs2)CC1
inactive: [1] | [2] | [3] | [4] | [7] | [6]

O=C(Nc1cncc(O)c1)c1cccs1
active: [1] 12.7 µM | [3] 12.7 µM | [4] 2.25 µM
inactive: [2] | [7]

COc1ccc(C2=Nn3c(nnc3-c3ccccc3O)SC2)cc1
inactive: [1] | [2] | [3] | [4] | [7]

Cc1cnc(-c2ccccc2C(C)C)nc1NCC1CN(c2cccnc2)C1
active: [1] 11.3 µM | [3] 11.3 µM | [4] 2.52 µM | [6] 8.96 µM
inactive: [2] | [7]

N#Cc1cc(C2=Nc3ccc(Br)cc3NC(=O)C2)ccn1
inactive: [1] | [2] | [3] | [4] | [7] | [6]

O=C(Nc1cncc(NC(=O)c2cccs2)c1)c1cccs1
inactive: [1] | [2] | [4] | [7] | [6]
active: [3] 28.3 µM

O=C1CC(c2ccccc2)CC2=C1C1(CCCC1)N=C(Nc1nc3ccccc3o1)N2 (centres undefined)
inactive: [1] | [2] | [3] | [4] | [7] | [6]

O=C1c2ccccc2NC(c2ccc(-c3ccccc3F)o2)N1O (centres undefined)
inactive: [3] | [7]
active: [1] 11.3 µM | [2] 8.91 µM | [4] 25.2 µM

COc1cccc(-c2no[n+]([O-])c2C#N)c1
active: [4] 10.1 µM
inactive: [1] | [2] | [3] | [7] | [6]

CC(=O)NC(c1ccco1)c1cc(Cl)c2ccc(N3CCCCC3)nc2c1O (centres undefined)
active: [1] 10.1 µM | [3] 11.3 µM | [4] 1.59 µM | [6] 2.25 µM
inactive: [2] | [7]

N#CC1CCN(c2nc(-c3ccc(Br)cc3)cs2)CC1
inactive: [1] | [2] | [3] | [4] | [7]

Cc1cnc(-c2ccccc2C(C)O)nc1NCC1CCN(c2cccnc2)CC1 (centres undefined)
active: [4] 12.7 µM
inactive: [1] | [2] | [3] | [7]

O=C1Nc2ccccc2/C1=C\c1ccc(O)c(F)c1
active: [1] 0.224 µM | [2] 2.51 µM | [3] 15.8 µM | [4] 5.65 µM
inactive: [7] | [6]

COc1ccc([N+](=O)[O-])c(S(=O)(=O)c2ccc(Cl)cc2)n1
active: [1] 5.04 µM | [2] 1.78 µM | [3] 10 µM | [4] 15.8 µM | [6] 1.27 µM

Brc1ccc(-c2csc(N3CCC(c4nn[nH]n4)CC3)n2)cc1
inactive: [1] | [2] | [3] | [4] | [7]
